According to PubChem BioAssay (EPA / NIEHS):
Where “and” joins values, the source holds several entries; their conditions need not be identical. Equal values may be shown once. Results filed as inconclusive are left out. Some compounds were tested as several samples or in several runs, with calls that do not always agree. Calls of active or inactive are those of the source. How the source made its calls, unless noted: active means hit-call score of the fitted dose curve at least 0.9, where 1 is the maximum; inactive means score below 0.9.

Tests used:
[1] = read-out: Collagen I, COL1A1 (gene 1277); experiment: BSK_MyoF_CollagenI: BioMAP Diversity Plus: MyoF Assay for Collagen I Biomarker Activity (AID 2284238); settings: primary human lung fibroblasts
Summary of the method: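 Measured by ELISA: Collagen I from human lung fibroblasts 24 h after compound addition, analysed for signal gain with DMSO as baseline; overt toxicity read from SRB staining of parallel cultures at the same time.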

[2] = read-out: Collagen III, COL3A1 (gene 1281); experiment: BSK_MyoF_CollagenIII: BioMAP Diversity Plus: MyoF Assay for Collagen III Biomarker Activity (AID 2284239); settings: primary human lung fibroblasts
Summary of the method: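 Multiplexed cell assay in lung fibroblasts, harvested at 24 h post-dose. Collagen III detected by ELISA, with positive-direction fitting relative to DMSO vehicle.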

[3] = CCTE_Mundy_HCI_hNP1_Casp3_7: CCTE's Caspase-Glo 3/7 Assay in human neuroprogenitor cells for Apoptosis, Mundy Lab (AID 2284240)
Summary of the method: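 Apoptosis is scored by activated caspase-3/7 luminescence in WA09-derived neural progenitor cells, measured 26.5 h after chemical dosing. Values represent gain of signal relative to DMSO vehicle.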

[4] = CCTE_Mundy_HCI_hNP1_CellTiter: CCTE's Cell Titer-Glo 2 Assay in human neuroprogenitor cells for Viability, Mundy Lab (AID 2284241; active means hit-call score of the fitted dose curve at least 0.9, where 1 is the maximum;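 on AC50: a hit is a drop in ATP luminescence versus DMSO meaning reduced viability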)
Summary of the method: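 Human neural progenitor cells (hNP1, WA09-derived) were plated on poly-L-ornithine/laminin and grown 40 to 44 hours at 37 °C, 5% CO2 before chemical addition. Twenty-four hours later, ATP was measured by CellTiter-Glo luminescence; loss of signal versus DMSO indicates reduced viability.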

[5] = read-out: Interleukin 17F (IL17F), IL17F (gene 112744); experiment: BSK_BT_xIL17F: BioMAP Diversity Plus: BT Assay for Interleukin 17F (IL17F) Biomarker Activity (AID 2284243); settings: primary human B cells with PBMC
Summary of the method: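 Luminex readout of IL-17F secretion, 24 h; cells: human B cells with PBMC; positive-direction analysis, DMSO control.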

[6] = read-out: Actin alpha 1 (ACTA1), ACTA1 (gene 58); experiment: BSK_MyoF_ACTA1: BioMAP Diversity Plus: MyoF Assay for Actin alpha 1 (ACTA1) Biomarker Activity (AID 2284244); settings: primary human lung fibroblasts
Summary of the method: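 Lung fibroblasts, human primary, 24 h compound exposure → a-SMA ELISA. Positive-direction fit vs DMSO control.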

[7] = read-out: Interleukin 2 (IL2), IL2 (gene 3558); experiment: BSK_BT_xIL2: BioMAP Diversity Plus: BT Assay for Interleukin 2 (IL2) Biomarker Activity (AID 2284245); settings: primary human B cells with PBMC
Summary of the method: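 B cell + PBMC co-culture (human primary), compound added, 24 h incubation; secreted IL-2 measured multiplexed on Luminex xMAP; gain-of-signal fit vs DMSO.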

[8] = read-out: Collagen IV, COL4A1 (gene 1282); experiment: BSK_MyoF_CollagenIV: BioMAP Diversity Plus: MyoF Assay for Collagen IV Biomarker Activity (AID 2284247); settings: primary human lung fibroblasts
Summary of the method: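 Steps: dose human lung fibroblasts; culture 24 h; quantify Collagen IV by ELISA; fit increase versus DMSO control. Parallel SRB total-protein staining (0.1% SRB after 10% TCA fixation, 560 nm) tracks overt cytotoxicity.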

[9] = read-out: Monokine induced gamma interferon (MIG), CXCL9 (gene 4283); experiment: BSK_KF3CT_MIG: BioMAP Diversity Plus: KF3CT Assay for Monokine induced gamma interferon (MIG) Biomarker Activity (AID 2284248); settings: primary human keratinocytes with fibroblasts
Summary of the method: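 MIG in dosed human skin co-cultures was measured by ELISA at 24 h, relative to DMSO.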

[10] = read-out: Vascular cell adhesion molecule 1 (VCAM1), VCAM1 (gene 7412); experiment: BSK_BF4T_VCAM1: BioMAP Diversity Plus: BF4T Assay for Vascular cell adhesion molecule 1 (VCAM1) Biomarker Activity (AID 2284249); settings: primary human bronchial epithelial cells with fibroblasts
Summary of the method: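 Human bronchial epithelial cell and dermal fibroblast co-culture exposed 24 h. VCAM-1 measured by ELISA; parallel SRB total-protein staining for cytotoxicity. Fitted in positive direction relative to DMSO.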

[11] = read-out: Collagen I, COL1A1 (gene 1277); experiment: BSK_hDFCGF_CollagenI: BioMAP Diversity Plus: hDFCGF Assay for Collagen I Biomarker Activity (AID 2284250); settings: primary human foreskin fibroblasts
Summary of the method: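 Human skin primary fibroblasts dosed with test chemical, harvested at 24 h, Collagen I quantified by ELISA; parallel SRB staining (0.1% SRB after 10% TCA fixation, 560 nm) tracked cytotoxicity.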

[12] = read-out: Interferon-inducible T-cell alpha chemoattractant (ITAC), CXCL11 (gene 6373); experiment: BSK_hDFCGF_ITAC: BioMAP Diversity Plus: hDFCGF Assay for Interferon-inducible T-cell alpha chemoattractant (ITAC) Biomarker Activity (AID 2284251); settings: primary human foreskin fibroblasts
Summary of the method: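 Fibroblasts (human foreskin, primary) are treated with chemical, cultured 24 h, then assayed for I-TAC by ELISA. Overt toxicity is checked in parallel cultures by sulforhodamine B staining of total protein at the same time point.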

[13] = read-out: Plasminogen activator inhibitor-1 (PAI1), SERPINE1 (gene 5054); experiment: BSK_KF3CT_PAI1: BioMAP Diversity Plus: KF3CT Assay for Plasminogen activator inhibitor-1 (PAI1) Biomarker Activity (AID 2284252); settings: primary human keratinocytes with fibroblasts
Summary of the method: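 ELISA read-out of PAI-1 taken 24 h after chemical treatment of a human skin primary co-culture of keratinocytes and foreskin fibroblasts. Increases over DMSO-treated wells defined activity.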

[14] = read-out: Monocyte Chemoattractant Protein-1 (MCP1), CCL2 (gene 6347); experiment: BSK_IMphg_MCP1: BioMAP Diversity Plus: IMphg Assay for Monocyte Chemoattractant Protein-1 (MCP1) Biomarker Activity (AID 2284253); settings: primary human endothelial cells with macrophages
Summary of the method: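 Human venular endothelial cells co-cultured with macrophages; MCP-1 measured by ELISA 24 hours post-dose and fitted against DMSO. Cytotoxicity monitored by SRB total-protein staining in parallel cultures.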

[15] = read-out: Interleukin-8 (IL8), CXCL8 (gene 3576); experiment: BSK_KF3CT_IL8: BioMAP Diversity Plus: KF3CT Assay for Interleukin-8 (IL8) Biomarker Activity (AID 2284254); settings: primary human keratinocytes with fibroblasts
Summary of the method: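 Using parallel SRB-stained cultures to flag overt toxicity, the study quantified IL-8 by ELISA in human keratinocyte–foreskin fibroblast co-cultures 24 h after dosing, with DMSO as negative control and baseline.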

[16] = read-out: Plasminogen activator inhibitor-1 (PAI1), SERPINE1 (gene 5054); experiment: BSK_MyoF_PAI1: BioMAP Diversity Plus: MyoF Assay for Plasminogen activator inhibitor-1 (PAI1) Biomarker Activity (AID 2284256); settings: primary human lung fibroblasts;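 on outcome: PAI-1 protein level measured by ELISA in fibroblast cultures; PAI-1 read 24 h after compound addition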
Summary of the method: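 In this multiplexed primary-cell system, fibroblasts from human lung received compound for 24 h before ELISA detection of PAI-1; overt toxicity was checked by SRB (0.1%, TCA-fixed, 560 nm) in parallel wells.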

[17] = read-out: CD69, CD69 (gene 969); experiment: BSK_IMphg_CD69: BioMAP Diversity Plus: IMphg Assay for CD69 Biomarker Activity (AID 2284257); settings: primary human endothelial cells with macrophages
Summary of the method: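 Human venular endothelial cells co-cultured with macrophages; CD69 quantified by ELISA 24 h after compound addition. Activity fitted in the positive direction relative to DMSO baseline; cytotoxicity tracked in parallel cultures via SRB total-protein staining.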

[18] = read-out: Eotaxin 3, CCL26 (gene 10344); experiment: BSK_BF4T_Eotaxin3: BioMAP Diversity Plus: BF4T Assay for Eotaxin 3 Biomarker Activity (AID 2284258); settings: primary human bronchial epithelial cells with fibroblasts
Summary of the method: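 Co-culture of human bronchial epithelial cells and dermal fibroblasts, exposed to chemicals for 24 h versus DMSO. Eotaxin-3 quantified by ELISA; cytotoxicity checked in parallel cultures by sulforhodamine B total-protein staining.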

[19] = CCTE_Mundy_HCI_Cortical_NOG_BPCount: CCTE's Neurite Outgrowth Assay in rat cortical cells for Branch Point Count, Mundy Lab (AID 2284237);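 on AC50: branch points counted about two days after chemical exposure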
Summary of the method: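 Measured 50.33 h after dosing, this morphology endpoint uses rat primary cortical cultures labelled for betaIII-tubulin. Branch points are quantified by high-content imaging, with DMSO as negative control and baseline.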

[20] = CCTE_Mundy_HCI_Cortical_Synap_Neur_Matur_NeuronCount: CCTE's Synaptogenesis and Neurite Maturation Assay in rat cortical cells for Neuron Count, Mundy Lab (AID 2284242; active means hit-call score of the fitted dose curve at least 0.9, where 1 is the maximum;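 on AC50: hits reduce neuron count versus DMSO baseline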)
Summary of the method: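 Neuron number was scored by automated high-content imaging of Hoechst- and MAP2-labelled rat primary cortical cells. Glial growth was arrested with AraC at DIV 5, compounds were applied from DIV 7, and cultures ended at DIV 12.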

O=P(O)(O)CCC(F)(F)C(F)(F)C(F)(F)C(F)(F)C(F)(F)C(F)(F)C(F)(F)C(F)(F)F
outcome [1]: inactive
outcome [2]: inactive
outcome [3]: inactive
outcome [4]: inactive
outcome [5]: inactive
outcome [6]: inactive
outcome [7]: inactive
outcome [8]: inactive
outcome [9]: inactive
outcome [10]: inactive
outcome [11]: inactive
AC50 [12]: 236 nM (active)
outcome [12]: inactive
outcome [13]: inactive
outcome [14]: inactive
outcome [15]: inactive
outcome [16]: inactive
outcome [17]: inactive
AC50 [18]: 8050 nM (active)
outcome [18]: inactive

CC1=NN(c2ccccc2)C(=O)C1
outcome [1]: inactive
AC50 [2]: 3970 nM (active)
outcome [5]: inactive
outcome [6]: inactive
outcome [7]: inactive
outcome [8]: inactive
outcome [16]: inactive

C[C@]12CC[C@@H]3c4ccc(O)cc4CC[C@H]3[C@@H]1C[C@@H](O)[C@@H]2O
outcome [1]: inactive
outcome [2]: inactive
outcome [5]: inactive
outcome [6]: inactive
outcome [7]: inactive
outcome [8]: inactive
outcome [16]: inactive

COc1cccc(O)c1
outcome [1]: inactive
outcome [2]: inactive
outcome [5]: inactive
outcome [6]: inactive
outcome [7]: inactive
outcome [8]: inactive
outcome [16]: inactive

O=C1NS(=O)(=O)c2ccccc21
outcome [19]: inactive
outcome [3]: inactive
outcome [4]: inactive
outcome [20]: inactive
outcome [9]: inactive
outcome [11]: inactive
outcome [12]: inactive
outcome [13]: inactive
outcome [15]: inactive

CN(C)c1ccc(C(=C2C=CC(=[N+](C)C)C=C2)c2ccccc2)cc1
AC50 [1]: 8.2 nM (active)
AC50 [2]: 164 nM (active)
AC50 [5]: 490 nM (active)
AC50 [6]: 1060 nM (active)
AC50 [7]: 432 nM (active)
AC50 [8]: 1550 nM (active)
AC50 [16]: 675 nM (active)

O=P(O)(O)CCC(F)(F)C(F)(F)C(F)(F)C(F)(F)C(F)(F)C(F)(F)F
outcome [1]: inactive
outcome [2]: inactive
outcome [3]: inactive
outcome [4]: inactive
outcome [5]: inactive
outcome [6]: inactive
outcome [7]: inactive
outcome [8]: inactive
outcome [9]: inactive
outcome [10]: inactive
outcome [11]: inactive
outcome [12]: inactive
outcome [13]: inactive
outcome [14]: inactive
outcome [15]: inactive
outcome [16]: inactive
outcome [17]: inactive
outcome [18]: inactive

O=C1c2ccc(O)c(O)c2C(=O)c2c(O)ccc(O)c21
outcome [1]: inactive
outcome [2]: inactive
outcome [5]: inactive
outcome [6]: inactive
outcome [7]: inactive
outcome [8]: inactive
outcome [16]: inactive

CC(C)c1c(C(=O)Nc2ccccc2)c(-c2ccccc2)c(-c2ccc(F)cc2)n1CC[C@@H](O)C[C@@H](O)CC(=O)O
AC50 [19]: 89.6 nM (active)
AC50 [3]: 12100 nM (active)
AC50 [4]: 12800 nM (active)
AC50 [20]: 5150 nM (active)

OCC(F)(F)C(F)(F)C(F)(F)C(F)(F)C(F)(F)C(F)(F)C(F)(F)C(F)(F)C(F)(F)C(F)(F)C(F)(F)F
outcome [1]: inactive
outcome [2]: inactive
outcome [3]: inactive
outcome [4]: inactive
AC50 [5]: 13.9 nM (active) and 23.8 nM (active)
outcome [6]: inactive
outcome [7]: inactive
outcome [8]: inactive
outcome [9]: inactive
outcome [10]: inactive
AC50 [11]: 42.7 nM (active) and 48.2 nM (active)
outcome [12]: inactive
outcome [13]: inactive
outcome [14]: inactive
outcome [15]: inactive
outcome [16]: inactive
outcome [17]: inactive
outcome [18]: inactive
